Results: ChEMBL document CHEMBL1961873, “Compounds: GSK PKIS; Assays: Nanosyn kinase panel” (2012)

Experiments:
[1] = target: Platelet-derived growth factor receptor beta (Homo sapiens) (UniProt P09619); settings: at 1 µM;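 note: each value is a mean percent inhibition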
[2] = target: Tyrosine-protein kinase FRK (Homo sapiens) (UniProt P42685); settings: at 0.1 µM
[3] = target: Tyrosine-protein kinase FRK (Homo sapiens) (UniProt P42685); settings: at 1 µM
[4] = target: Protein-tyrosine kinase 2-beta (Homo sapiens) (UniProt Q14289); settings: at 0.1 µM
Chain of Protein-tyrosine kinase 2-beta (Homo sapiens) (Q14289 whole entry, looked up): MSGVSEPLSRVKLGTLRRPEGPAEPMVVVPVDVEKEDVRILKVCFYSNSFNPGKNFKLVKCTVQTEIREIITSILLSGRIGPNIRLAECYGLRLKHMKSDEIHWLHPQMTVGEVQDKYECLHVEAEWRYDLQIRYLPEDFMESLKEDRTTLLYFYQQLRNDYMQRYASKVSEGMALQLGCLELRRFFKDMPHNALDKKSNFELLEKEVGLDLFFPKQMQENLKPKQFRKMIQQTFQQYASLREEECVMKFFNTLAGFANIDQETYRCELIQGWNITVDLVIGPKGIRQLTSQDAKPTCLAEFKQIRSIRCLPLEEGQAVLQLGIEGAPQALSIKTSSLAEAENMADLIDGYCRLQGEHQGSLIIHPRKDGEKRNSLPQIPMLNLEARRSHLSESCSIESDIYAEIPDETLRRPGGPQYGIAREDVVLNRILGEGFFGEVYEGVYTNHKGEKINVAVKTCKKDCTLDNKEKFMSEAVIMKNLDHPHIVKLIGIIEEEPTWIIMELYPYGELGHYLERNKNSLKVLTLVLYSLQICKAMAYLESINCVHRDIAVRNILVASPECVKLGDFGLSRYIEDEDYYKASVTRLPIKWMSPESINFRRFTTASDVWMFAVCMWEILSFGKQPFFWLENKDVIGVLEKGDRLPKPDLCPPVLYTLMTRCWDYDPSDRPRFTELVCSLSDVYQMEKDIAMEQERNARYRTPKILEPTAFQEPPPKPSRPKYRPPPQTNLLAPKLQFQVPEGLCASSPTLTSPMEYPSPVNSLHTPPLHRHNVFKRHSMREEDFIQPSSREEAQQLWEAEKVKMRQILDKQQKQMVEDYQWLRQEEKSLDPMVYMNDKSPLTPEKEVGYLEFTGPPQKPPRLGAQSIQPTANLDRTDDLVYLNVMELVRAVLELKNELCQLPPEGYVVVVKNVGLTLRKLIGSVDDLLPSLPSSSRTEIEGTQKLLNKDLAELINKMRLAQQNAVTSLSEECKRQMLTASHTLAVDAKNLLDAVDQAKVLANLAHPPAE

[5] = target: Protein-tyrosine kinase 2-beta (Homo sapiens) (UniProt Q14289); settings: at 1 µM
[6] = target: Proto-oncogene tyrosine-protein kinase receptor Ret (Homo sapiens) (UniProt P07949); settings: at 0.1 µM
Chain of Proto-oncogene tyrosine-protein kinase receptor Ret (Homo sapiens) (P07949 whole entry): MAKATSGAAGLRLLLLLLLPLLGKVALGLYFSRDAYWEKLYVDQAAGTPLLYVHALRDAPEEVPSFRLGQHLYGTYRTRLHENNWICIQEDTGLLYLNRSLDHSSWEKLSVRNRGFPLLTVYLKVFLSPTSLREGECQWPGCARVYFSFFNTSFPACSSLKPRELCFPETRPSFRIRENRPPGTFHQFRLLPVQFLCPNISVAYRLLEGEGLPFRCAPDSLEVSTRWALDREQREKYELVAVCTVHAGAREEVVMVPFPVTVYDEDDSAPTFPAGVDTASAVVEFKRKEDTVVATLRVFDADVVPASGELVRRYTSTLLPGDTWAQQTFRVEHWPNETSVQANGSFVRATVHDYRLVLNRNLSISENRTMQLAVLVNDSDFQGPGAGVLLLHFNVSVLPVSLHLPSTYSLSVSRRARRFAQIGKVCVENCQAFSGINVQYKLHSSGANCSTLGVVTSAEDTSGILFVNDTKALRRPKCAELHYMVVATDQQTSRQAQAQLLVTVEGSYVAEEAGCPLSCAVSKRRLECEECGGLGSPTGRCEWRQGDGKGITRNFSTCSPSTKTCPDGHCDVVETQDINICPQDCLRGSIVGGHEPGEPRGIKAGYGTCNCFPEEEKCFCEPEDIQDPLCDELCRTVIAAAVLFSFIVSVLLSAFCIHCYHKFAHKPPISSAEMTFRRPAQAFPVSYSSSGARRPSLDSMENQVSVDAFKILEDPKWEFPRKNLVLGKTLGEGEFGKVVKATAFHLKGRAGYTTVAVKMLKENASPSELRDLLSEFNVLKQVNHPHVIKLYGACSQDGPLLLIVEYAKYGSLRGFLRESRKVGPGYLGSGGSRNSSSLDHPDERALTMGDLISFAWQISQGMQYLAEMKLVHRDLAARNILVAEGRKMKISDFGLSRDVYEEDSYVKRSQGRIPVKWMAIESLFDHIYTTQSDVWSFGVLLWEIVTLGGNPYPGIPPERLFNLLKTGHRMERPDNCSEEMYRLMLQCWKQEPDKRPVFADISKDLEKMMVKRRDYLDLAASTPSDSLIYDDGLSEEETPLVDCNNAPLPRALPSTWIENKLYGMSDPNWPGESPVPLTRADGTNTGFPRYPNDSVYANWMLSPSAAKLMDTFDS

[7] = target: Proto-oncogene tyrosine-protein kinase receptor Ret (Homo sapiens) (UniProt P07949); settings: at 1 µM
[8] = tested on: Proto-oncogene tyrosine-protein kinase receptor Ret (Homo sapiens), P07949 [V804L]; settings: at 0.1 µM
Chain of Proto-oncogene tyrosine-protein kinase receptor Ret (Homo sapiens), P07949 [V804L] (P07949 whole entry V804L): as the sequence (P07949 whole entry) above, with V804L counted along it

[9] = tested on: Proto-oncogene tyrosine-protein kinase receptor Ret (Homo sapiens), P07949 [V804L]; settings: at 1 µM
[10] = tested on: Proto-oncogene tyrosine-protein kinase receptor Ret (Homo sapiens), P07949 [Y791F]; settings: at 0.1 µM
Chain of Proto-oncogene tyrosine-protein kinase receptor Ret (Homo sapiens), P07949 [Y791F] (P07949 whole entry Y791F): as the sequence (P07949 whole entry) above, with Y791F counted along it

[11] = tested on: Proto-oncogene tyrosine-protein kinase receptor Ret (Homo sapiens), P07949 [Y791F]; settings: at 1 µM
[12] = target: Macrophage-stimulating protein receptor (Homo sapiens) (UniProt Q04912); settings: at 0.1 µM
[13] = target: Macrophage-stimulating protein receptor (Homo sapiens) (UniProt Q04912); settings: at 1 µM
[14] = target: Proto-oncogene tyrosine-protein kinase ROS (Homo sapiens) (UniProt P08922); settings: at 0.1 µM
[15] = target: Proto-oncogene tyrosine-protein kinase ROS (Homo sapiens) (UniProt P08922); settings: at 1 µM
[16] = target: Proto-oncogene tyrosine-protein kinase Src (Homo sapiens) (UniProt P12931); settings: at 0.1 µM
Chain of Proto-oncogene tyrosine-protein kinase Src (Homo sapiens) (P12931 2-536 limits assumed): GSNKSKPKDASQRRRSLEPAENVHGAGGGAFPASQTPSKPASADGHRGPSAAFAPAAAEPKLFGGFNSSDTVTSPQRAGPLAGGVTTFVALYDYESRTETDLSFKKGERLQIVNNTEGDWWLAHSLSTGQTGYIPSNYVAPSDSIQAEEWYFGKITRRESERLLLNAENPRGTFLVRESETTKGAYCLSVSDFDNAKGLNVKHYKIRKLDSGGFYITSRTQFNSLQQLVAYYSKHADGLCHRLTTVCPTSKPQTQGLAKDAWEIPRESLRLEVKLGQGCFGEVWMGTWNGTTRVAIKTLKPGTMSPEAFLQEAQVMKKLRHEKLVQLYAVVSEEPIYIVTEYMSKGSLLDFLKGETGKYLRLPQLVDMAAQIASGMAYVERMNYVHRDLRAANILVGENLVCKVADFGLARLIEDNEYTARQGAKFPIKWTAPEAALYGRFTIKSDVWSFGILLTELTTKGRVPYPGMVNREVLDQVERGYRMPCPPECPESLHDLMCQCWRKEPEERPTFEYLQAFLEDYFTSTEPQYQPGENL

[17] = target: Proto-oncogene tyrosine-protein kinase Src (Homo sapiens) (UniProt P12931); settings: at 1 µM
[18] = target: Tyrosine-protein kinase Srms (Homo sapiens) (UniProt Q9H3Y6); settings: at 0.1 µM
Chain of Tyrosine-protein kinase Srms (Homo sapiens) (Q9H3Y6 whole entry): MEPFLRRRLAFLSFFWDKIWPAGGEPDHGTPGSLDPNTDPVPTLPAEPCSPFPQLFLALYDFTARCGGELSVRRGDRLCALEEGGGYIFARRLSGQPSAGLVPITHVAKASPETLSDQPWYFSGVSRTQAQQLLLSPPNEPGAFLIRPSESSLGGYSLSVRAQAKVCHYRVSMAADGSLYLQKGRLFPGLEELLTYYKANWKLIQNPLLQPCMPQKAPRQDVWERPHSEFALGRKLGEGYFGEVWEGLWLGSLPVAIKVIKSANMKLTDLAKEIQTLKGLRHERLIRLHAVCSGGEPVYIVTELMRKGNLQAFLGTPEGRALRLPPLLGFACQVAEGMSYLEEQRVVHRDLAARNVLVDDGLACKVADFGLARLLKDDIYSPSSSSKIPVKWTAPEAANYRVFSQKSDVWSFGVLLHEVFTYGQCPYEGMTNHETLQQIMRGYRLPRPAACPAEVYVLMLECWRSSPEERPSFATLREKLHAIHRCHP

[19] = target: Tyrosine-protein kinase Srms (Homo sapiens) (UniProt Q9H3Y6); settings: at 1 µM
[20] = target: Tyrosine-protein kinase SYK (Homo sapiens) (UniProt P43405); settings: at 0.1 µM;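 note: reported percentages are mean inhibition values for SYK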

Chain of Platelet-derived growth factor receptor beta (Homo sapiens) (P09619 whole entry): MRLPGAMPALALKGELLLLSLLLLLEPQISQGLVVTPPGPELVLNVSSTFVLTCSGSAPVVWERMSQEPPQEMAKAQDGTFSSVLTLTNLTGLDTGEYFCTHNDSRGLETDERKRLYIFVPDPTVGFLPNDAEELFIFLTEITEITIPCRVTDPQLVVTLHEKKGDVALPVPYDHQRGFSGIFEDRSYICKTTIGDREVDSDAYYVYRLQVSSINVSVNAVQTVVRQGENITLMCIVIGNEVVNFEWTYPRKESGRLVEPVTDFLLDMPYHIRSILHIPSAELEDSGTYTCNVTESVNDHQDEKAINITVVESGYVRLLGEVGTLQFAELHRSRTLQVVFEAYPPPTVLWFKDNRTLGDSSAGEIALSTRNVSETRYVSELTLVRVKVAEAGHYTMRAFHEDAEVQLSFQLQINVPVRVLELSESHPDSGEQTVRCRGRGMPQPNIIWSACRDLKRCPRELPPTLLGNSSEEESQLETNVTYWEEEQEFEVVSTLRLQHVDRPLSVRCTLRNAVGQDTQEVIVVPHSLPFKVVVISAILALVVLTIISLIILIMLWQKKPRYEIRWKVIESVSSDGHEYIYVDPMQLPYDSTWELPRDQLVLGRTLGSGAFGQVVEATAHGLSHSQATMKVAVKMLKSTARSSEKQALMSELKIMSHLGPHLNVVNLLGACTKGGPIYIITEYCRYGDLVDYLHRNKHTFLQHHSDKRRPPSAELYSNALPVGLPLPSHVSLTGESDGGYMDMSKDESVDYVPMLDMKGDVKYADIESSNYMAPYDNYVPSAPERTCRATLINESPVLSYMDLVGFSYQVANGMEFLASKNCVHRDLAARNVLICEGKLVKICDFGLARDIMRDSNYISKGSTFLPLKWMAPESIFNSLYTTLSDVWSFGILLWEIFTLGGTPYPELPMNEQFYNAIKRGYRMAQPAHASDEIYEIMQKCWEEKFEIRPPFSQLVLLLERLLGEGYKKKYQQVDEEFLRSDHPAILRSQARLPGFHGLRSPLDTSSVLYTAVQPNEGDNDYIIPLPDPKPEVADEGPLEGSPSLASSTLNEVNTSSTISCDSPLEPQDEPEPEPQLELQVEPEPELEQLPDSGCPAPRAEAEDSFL
Chain of Tyrosine-protein kinase FRK (Homo sapiens) (P42685 whole entry): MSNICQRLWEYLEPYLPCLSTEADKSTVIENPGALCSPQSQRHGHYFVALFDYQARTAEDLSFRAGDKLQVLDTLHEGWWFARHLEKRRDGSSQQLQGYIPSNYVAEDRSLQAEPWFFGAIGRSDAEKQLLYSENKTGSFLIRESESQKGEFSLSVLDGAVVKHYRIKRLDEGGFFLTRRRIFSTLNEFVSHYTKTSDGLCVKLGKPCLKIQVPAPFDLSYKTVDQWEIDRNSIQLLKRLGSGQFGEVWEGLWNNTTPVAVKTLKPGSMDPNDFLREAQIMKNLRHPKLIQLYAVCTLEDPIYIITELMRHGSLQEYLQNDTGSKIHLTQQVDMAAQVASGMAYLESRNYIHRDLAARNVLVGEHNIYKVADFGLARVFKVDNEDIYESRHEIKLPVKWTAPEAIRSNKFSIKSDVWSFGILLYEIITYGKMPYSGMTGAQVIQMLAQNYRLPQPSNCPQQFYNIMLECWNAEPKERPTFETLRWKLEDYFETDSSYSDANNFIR

| Structure (SMILES) | inhibition [1] | inhibition [2] | inhibition [3] | inhibition [4] | inhibition [5] | inhibition [6] | inhibition [7] | inhibition [8] | inhibition [9] | inhibition [10] | inhibition [11] | inhibition [12] | inhibition [13] | inhibition [14] | inhibition [15] | inhibition [16] | inhibition [17] | inhibition [18] | inhibition [19] | inhibition [20] |
| --- | --- | --- | --- | --- | --- | --- | --- | --- | --- | --- | --- | --- | --- | --- | --- | --- | --- | --- | --- | --- |
| c1ccc(Nc2ncc(-c3ccccc3)o2)cc1 | 36% | 3.95% | 4.95% | 10.4% | 14.3% | 6.9% | 9.61% | 2.13% | 6.39% | 5.1% | 11.5% | 8.13% | 9.16% | 7.47% | 5.92% | 9.27% | 14.3% | 0.17% | 2.19% | 1.8% |
| CCS(=O)(=O)c1ccc(OC)c(Nc2nccc(N(C)c3ccc4c(C)n[nH]c4c3)n2)c1 | 70.9% | 20.6% | 70.2% | 4% | 19% | 64.8% | 83.5% | 4.04% | 8.57% | 58.1% | 80.2% | 2.28% | 11.8% | 12.1% | 51.3% | 42.5% | 81.2% | 11.4% | 50.3% | -1.92% |
| N#Cc1cccc(Nc2nccc(-c3cnn4ncccc34)n2)c1 | 65.1% | 5.2% | 16% | 21.6% | 71% | 8.71% | 37.4% | 6.87% | 43.8% | 7.91% | 37.3% | -3.06% | 15.6% | 32.1% | 74.2% | 14.3% | 66% | 1.1% | 14.7% | – |
| COc1cccc(-n2nc(C)c3c(N/N=C(\C)c4ccncc4)ncnc32)c1 | 5.79% | 0.1% | -0.17% | 1.44% | 8.6% | -0.76% | 0.88% | 1.04% | 1.23% | 2.73% | 5.78% | -3.77% | -0.1% | 2.71% | 4.49% | 2.45% | 3.26% | 0.84% | 2.72% | 1.37% |
| CCCN1CCCC(c2ccc(Nc3nc(Nc4cc(F)ccc4C(N)=O)c4cc[nH]c4n3)c(OC)c2)C1 (stereo not drawn) | 32.2% | 7.2% | 20.5% | 96% | 97.7% | 8.63% | 20.9% | 10.1% | 41.6% | 8.67% | 23.6% | 0.58% | 13.1% | 63.8% | 81.2% | -0.17% | 14.6% | 1.99% | 22.1% | – |
| NS(=O)(=O)c1ccc(Nc2cc(-c3cccc(O)c3)n[nH]2)cc1 | 26.1% | 0.88% | 2.04% | 10.7% | 12.3% | 6.46% | 15.5% | 9.69% | 21.3% | 13.4% | 26.2% | 5.75% | 0.78% | 6.66% | 12.1% | 3.91% | 11.9% | -2.79% | -7.29% | -3.9% |
| O=C1Nc2ccccc2/C1=C/Nc1ccc2[nH]c(=O)[nH]c2c1 | 56.7% | 6.33% | 8.07% | 20.6% | 46.4% | 23.7% | 61.3% | 32.4% | 75.4% | 25.8% | 67% | 5.9% | 10.9% | 3.89% | 11.8% | 5.5% | 31% | -2.08% | 3.2% | 3.76% |
| Cc1ccc(O)cc1Nc1ccnc2ccc(S(C)(=O)=O)cc12 | 84.2% | 89% | 95.7% | 15.7% | 41.3% | 81.8% | 88.4% | 7.62% | 26.6% | 81.3% | 89.5% | 5.15% | 6.07% | 5.41% | 8.68% | 92.2% | 95.1% | 27.4% | 69% | -7.79% |
| COC(=O)Nc1nc2cc(Oc3ccc(NC(=O)Nc4cccc(Br)c4)cc3)ccc2[nH]1 | 35.9% | 2.82% | 1.12% | 5.36% | 9.53% | 69.7% | 80.6% | 37.5% | 66.5% | 66.4% | 84.4% | 1.47% | 2.5% | 4.26% | 3.1% | 3.27% | 6.9% | 2.26% | 3.49% | -1.46% |
| Nc1ccc(C#Cc2cncnc2Nc2ccc(OCc3cccc(F)c3)c(Cl)c2)cc1 | 3.64% | 0.8% | 1.06% | -4.77% | 0.23% | 6.12% | 7.18% | 9.98% | 3.18% | 2.75% | 4.06% | 7.87% | 1.71% | 1.61% | 3.55% | 5.95% | 3.71% | -2.09% | -0.77% | -0.35% |
| CC(C)c1ccc(Nc2nccc(-c3cnn4ncccc34)n2)cc1 | 40.8% | 0.49% | 1.12% | 12% | 45.8% | 6.8% | 14.4% | 4.06% | 10.1% | 5.09% | 13.4% | 1.98% | 16.8% | 19.2% | 62.4% | 1.55% | 13.4% | 1.68% | 3.15% | -6.64% |
| COc1cc(/C=N/Nc2ncnc3c2cnn3C(C)C)ccc1O | 45.1% | 2.61% | 1.87% | 8.31% | 21.9% | 61.1% | 85.4% | 14.1% | 53.9% | 54% | 78.1% | 8.98% | 17.9% | 11.9% | 37.5% | 20.8% | 72.7% | 1.16% | 4.98% | -1.05% |
| COc1cc2ncnc(Nc3ccc(C)c(O)c3)c2cc1OC | 76.6% | 7.74% | 19.9% | 12.5% | 18.9% | 83.6% | 89.4% | 3.3% | 11.3% | 76.8% | 90.1% | 1.46% | 2.44% | 1.94% | 10.2% | 22.9% | 70.5% | 2.71% | 18.7% | -4.37% |
| NC(=O)c1cccc(Nc2nccc(Nc3cccc(F)c3)n2)c1 | 54.2% | 1.18% | 11.8% | 1.12% | 25.4% | -0.62% | 26.8% | 1.12% | 13.8% | 3.72% | 37.9% | -6.8% | 5.75% | 18.8% | 60.8% | 16.7% | 64.8% | 1.56% | 5.6% | 0.43% |
